Experimental data reported in PubChem BioAssay AID1159580 (chemical genetic matrix, 2015).
Among all 5,500 compounds or so, about 2,000 (36%) were called active. Not shown: some 18% with an inconclusive outcome. Cut-off read from the data, not from the text of the source: active = normalized growth mostly below about 0.91 (no sharp cut-off); inconclusive = no clear call, values can overlap the other calls; inactive = mostly above about 0.92. This is one part of the list.

Assay: chemical genetic growth profiling, strain panel (AID 1159580);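 note: tested at 20 µM; growth read once vehicle control cultures reached saturation at 30 °C; 1 = growth at the plate median or of vehicle wells; lower values mean less growth of the strain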
Settings: growth OD

Measured: normalized growth

COc1c(C(C)C)oc2cc3oc(=O)ccc3cc12
active: S. cerevisiae deletion strains, locus YCL029C, strain bik1, active compounds read low 0.839 | S. cerevisiae deletion strains, locus YDL035C, strain GPR1, active compounds read low 0.749 | S. cerevisiae deletion strains, locus YDL074C, strain BRE1, active compounds read low 0.721 | S. cerevisiae deletion strains, locus YDL192W, strain arf1, active compounds read low 0.894 | S. cerevisiae deletion strains, locus YDR162C, strain NBP2, active compounds read low 0.826 | S. cerevisiae deletion strains, locus YDR318W, strain mcm21, active compounds read low 0.89 | S. cerevisiae deletion strains, locus YDR502C, strain sam2, active compounds read low 0.873 | S. cerevisiae deletion strains, locus YGL078C, strain dbp3, active compounds read low 0.911 | S. cerevisiae deletion strains, locus YGL086W, strain mad1, active compounds read low 0.883 | S. cerevisiae deletion strains, locus YGL248W, strain PDE1, active compounds read low 0.869 | S. cerevisiae deletion strains, locus YGR135W, strain pre9, active compounds read low 0.779 | S. cerevisiae deletion strains, locus YGR252W, strain gcn5, active compounds read low 0.55 | S. cerevisiae deletion strains, locus YHR030C, strain SLT2, active compounds read low 0.885 | S. cerevisiae deletion strains, locus YHR129C, strain ARP1, active compounds read low 0.901 | S. cerevisiae deletion strains, locus YHR200W, strain rpn10, active compounds read low 0.915 | S. cerevisiae deletion strains, locus YIL066C, strain RNR3, active compounds read low 0.801 | S. cerevisiae deletion strains, locus YJL095W, strain BCK1, active compounds read low 0.722 | S. cerevisiae deletion strains, locus YJR043C, strain POL32, active compounds read low 0.764 | S. cerevisiae deletion strains, locus YJR075W, strain HOC1, active compounds read low 0.877 | S. cerevisiae deletion strains, locus YKL009W, strain mrt4, active compounds read low 0.745 | S. cerevisiae deletion strains, locus YKR001C, strain vps1, active compounds read low 0.777 | S. cerevisiae deletion strains, locus YLR330W, strain CHS5, active compounds read low 0.874 | S. cerevisiae deletion strains, locus YLR342W, strain FKS1 (second series), active compounds read low 0.661 | S. cerevisiae deletion strains, locus YLR418C, strain cdc73, active compounds read low 0.703 | S. cerevisiae deletion strains, locus YML032C, strain rad52, active compounds read low 0.855 | S. cerevisiae deletion strains, locus YMR223W, strain ubp8, active compounds read low 0.9 | S. cerevisiae deletion strains, locus YMR263W, strain SAP30, active compounds read low 0.887 | S. cerevisiae deletion strains, locus YNL067W, strain RPL9B, active compounds read low 0.862 | S. cerevisiae deletion strains, locus YNL153C, strain GIM3, active compounds read low 0.859 | S. cerevisiae deletion strains, locus YNL233W, strain BNI4, active compounds read low 0.806 | S. cerevisiae deletion strains, locus YNL271C, strain bni1, active compounds read low 0.889 | S. cerevisiae deletion strains, locus YNL298W, strain CLA4, active compounds read low 0.802 | S. cerevisiae deletion strains, locus YNL307C, strain MCK1, active compounds read low 0.51 | S. cerevisiae deletion strains, locus YNR052C, strain pop2, active compounds read low 0.884 | S. cerevisiae deletion strains, locus YOR184W, strain ser1, active compounds read low 0.828 | S. cerevisiae deletion strains, locus YPL055C, strain LGE1, active compounds read low 0.755 | S. cerevisiae deletion strains, locus YPR163C, strain tif3, active compounds read low 0.769 | S. cerevisiae deletion strains, locus YPR167C, strain met16, active compounds read low 0.895 | S. cerevisiae deletion strains, strain wtn01, active compounds read low 0.887 | S. cerevisiae strains, strain wild type, active compounds read low 0.899
inactive: S. cerevisiae deletion strains, locus YBR021W, strain FUR4, active compounds read low 0.915 | S. cerevisiae deletion strains, locus YBR229C, strain ROT2, active compounds read low 0.987 | S. cerevisiae deletion strains, locus YDL101C, strain DUN1, active compounds read low 0.918 | S. cerevisiae deletion strains, locus YDL185W, strain tfp1, active compounds read low 0.933 | S. cerevisiae deletion strains, locus YDR101C, strain arx1, active compounds read low 0.929 | S. cerevisiae deletion strains, locus YDR388W, active compounds read low 0.935 | S. cerevisiae deletion strains, locus YEL061C, strain CIN8, active compounds read low 0.933 | S. cerevisiae deletion strains, locus YER110C, active compounds read low 0.914 | S. cerevisiae deletion strains, locus YER155C, strain BEM2, active compounds read low 0.972 | S. cerevisiae deletion strains, locus YER167W, strain BCK2, active compounds read low 0.921 | S. cerevisiae deletion strains, locus YHR079C, strain IRE1 (second series), active compounds read low 0.954 | S. cerevisiae deletion strains, locus YHR094C, strain hxt1, active compounds read low 0.967 | S. cerevisiae deletion strains, locus YIL073C, strain SPO22, active compounds read low 0.838 | S. cerevisiae deletion strains, locus YIL125W, strain kgd1, active compounds read low 0.971 | S. cerevisiae deletion strains, locus YIR030C, strain dcg1, active compounds read low 0.941 | S. cerevisiae deletion strains, locus YJL134W, strain LCB3, active compounds read low 0.983 | S. cerevisiae deletion strains, locus YJL168C, strain set2, active compounds read low 0.957 | S. cerevisiae deletion strains, locus YJL187C, strain SWE1 (second series), active compounds read low 0.883 | S. cerevisiae deletion strains, locus YKL068W, active compounds read low 0.965 | S. cerevisiae deletion strains, locus YKL085W, strain MDH1 (second series), active compounds read low 0.958 | S. cerevisiae deletion strains, locus YKL085W, strain MDH1, active compounds read low 0.958 | S. cerevisiae deletion strains, locus YLR039C, strain RIC1, active compounds read low 0.944 | S. cerevisiae deletion strains, locus YLR058C, strain SHM2, active compounds read low 0.932 | S. cerevisiae deletion strains, locus YLR102C, strain apc9, active compounds read low 0.946 | S. cerevisiae deletion strains, locus YLR262C, strain YPT6, active compounds read low 0.971 | S. cerevisiae deletion strains, locus YLR268W, strain sec22, active compounds read low 0.888 | S. cerevisiae deletion strains, locus YLR371W, strain rom2, active compounds read low 0.951 | S. cerevisiae deletion strains, locus YML016C, strain PPZ1, active compounds read low 0.958 | S. cerevisiae deletion strains, locus YML124C, strain tub3, active compounds read low 0.96 | S. cerevisiae deletion strains, locus YMR078C, strain ctf18, active compounds read low 0.945 | S. cerevisiae deletion strains, locus YMR307W, strain GAS1, active compounds read low 0.743 | S. cerevisiae deletion strains, locus YNL250W, strain rad50, active compounds read low 0.932 | S. cerevisiae deletion strains, locus YOL012C, strain htz1 1.16 | S. cerevisiae deletion strains, locus YOL147C, strain pex11, active compounds read low 0.935 | S. cerevisiae deletion strains, locus YOR061W, strain CKA2, active compounds read low 0.91 | S. cerevisiae deletion strains, locus YOR069W, strain VPS5, active compounds read low 0.967 | S. cerevisiae deletion strains, locus YOR136W, strain idh2, active compounds read low 0.943 | S. cerevisiae deletion strains, locus YOR144C, strain elg1, active compounds read low 0.963 | S. cerevisiae deletion strains, locus YOR316C, strain cot1, active compounds read low 0.957 | S. cerevisiae deletion strains, locus YPR119W, strain clb2, active compounds read low 0.957 | S. cerevisiae deletion strains, locus YPR141C, strain kar3, active compounds read low 0.952
